# Laboratory results: PubChem BioAssay (EPA / NIEHS)
# Inconclusive results are not listed. Calls of active or inactive are those of the source. How the source made its calls, unless noted: active means hit-call score of the fitted dose curve at least 0.9, where 1 is the maximum; inconclusive means response in the unintended direction; inactive means score below 0.9.
# Experiments:
# PGR (gene 5241) [1] = biological target: PGR (gene 5241) (UniProt P06401); assay: TOX21_PR_BLA_Followup_Antagonist_ratio: Tox21 HEK293 Progesterone Receptor (PR) Antagonism Beta-lactamase Follow-Up Assay, Ratio (AID 2283934)
# Sequence of PGR (gene 5241) (P06401 whole entry, looked up, the tested form may be a part): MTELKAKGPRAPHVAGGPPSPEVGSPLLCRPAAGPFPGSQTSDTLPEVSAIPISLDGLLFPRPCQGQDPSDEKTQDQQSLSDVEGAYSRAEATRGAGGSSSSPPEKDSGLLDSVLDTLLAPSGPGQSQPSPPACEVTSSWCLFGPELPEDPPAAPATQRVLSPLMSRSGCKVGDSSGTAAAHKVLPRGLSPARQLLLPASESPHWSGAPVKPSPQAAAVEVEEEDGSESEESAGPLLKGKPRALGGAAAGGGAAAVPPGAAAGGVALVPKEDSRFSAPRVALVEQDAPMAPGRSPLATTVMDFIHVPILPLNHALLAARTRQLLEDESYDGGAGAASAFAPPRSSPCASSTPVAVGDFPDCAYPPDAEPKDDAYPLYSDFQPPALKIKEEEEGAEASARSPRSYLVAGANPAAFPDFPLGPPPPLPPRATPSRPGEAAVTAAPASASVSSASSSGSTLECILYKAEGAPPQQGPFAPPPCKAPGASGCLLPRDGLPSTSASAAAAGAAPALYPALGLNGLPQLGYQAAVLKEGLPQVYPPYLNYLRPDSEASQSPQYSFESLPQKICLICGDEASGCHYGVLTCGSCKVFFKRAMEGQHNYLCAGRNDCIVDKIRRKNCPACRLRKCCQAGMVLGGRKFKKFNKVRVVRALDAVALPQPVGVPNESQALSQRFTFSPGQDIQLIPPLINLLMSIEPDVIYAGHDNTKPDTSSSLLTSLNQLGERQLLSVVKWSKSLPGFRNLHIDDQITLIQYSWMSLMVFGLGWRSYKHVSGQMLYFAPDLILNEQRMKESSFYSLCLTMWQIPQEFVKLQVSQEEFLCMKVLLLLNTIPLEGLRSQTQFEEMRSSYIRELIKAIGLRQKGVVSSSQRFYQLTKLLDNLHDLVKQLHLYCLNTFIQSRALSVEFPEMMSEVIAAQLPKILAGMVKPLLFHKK
# Outline: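 Read-out: blue/green beta-lactamase FRET ratio (cleaved ch2 over uncleaved ch1), fitted relative to DMSO baseline. Cells: PR-UAS-bla HEK293T, GAL4-UAS reporter, stimulated with 1 nM R5020 final; 16 hr compound exposure, 37C.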
# [2] = TOX21_PR_BLA_Followup_Agonist_viability: Viability Assessment in the Tox21 HEK293 Progesterone Receptor (PR) Agonism Beta-lactamase Follow-Up Assay (AID 2283935);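 further: signal loss means lower viability so actives are cytotoxic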
# Outline: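 Luminescent ATP quantitation (CellTiter-Glo, 30 min, room temperature) in the same wells as the beta-lactamase read, on PR-UAS-bla HEK293T cells exposed to compound for 16 hr at 37C in 2% charcoal-stripped serum.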
# [3] = TOX21_PR_BLA_Followup_Antagonist_viability: Viability Assessment in the Tox21 HEK293 Progesterone Receptor (PR) Antagonism Beta-lactamase Follow-Up Assay (AID 2283936);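 further: cells exposed to compound with R5020 agonist for 16 h; hits lower the luminescence signal meaning cytotoxicity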
# Outline: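 PR-UAS-bla HEK293T cells in medium with 2% charcoal-stripped FBS were treated with compounds plus R5020 for 16 hr at 37C. After the beta-lactamase read, CellTiter-Glo was added to the same wells and luminescence read after 30 min at room temperature.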
# PGR (gene 5241) [4] = biological target: PGR (gene 5241) (UniProt P06401); assay: TOX21_PR_BLA_Followup_Agonist_ratio: Tox21 HEK293 Progesterone Receptor (PR) Agonism Beta-lactamase Follow-Up Assay, Ratio (AID 2283933)
# Outline: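 Read-out: ratio of cleaved (ch2) to uncleaved (ch1) beta-lactamase substrate fluorescence, gain-of-signal relative to DMSO baseline. Cells: PR-UAS-bla HEK293T, 2% charcoal-stripped FBS; compound exposure 16 hr, 37C; substrate 2 hr, RT.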
# PGR (gene 5241) [5] = biological target: PGR (gene 5241) (UniProt P06401); assay: TOX21_PR_LUC_Followup_Agonist: Tox21 HEK293 Progesterone Receptor (PR) Agonism Luciferase Follow-Up Assay (AID 2283937; active means hit-call score of the fitted dose curve at least 0.9, where 1 is the maximum; inactive means score below 0.9)
# Outline: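 Luminescence read-out (ONE-Glo, 30 min at room temperature) of PR-driven luciferase in HEK293-PR-A-luc cells after 16 h compound exposure at 37C; gain of signal fitted relative to DMSO baseline.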
# [6] = CEETOX_H295R_OHPROG_noMTC: CeeTox H295R High-throughput Steroidogenesis Assay for OH-Progesterone (OHPROG), maximum tolerated concentration (MTC) filtered results only (AID 2283914; active means hit-call score of the fitted dose curve at least 0.9, where 1 is the maximum; inactive means score below 0.9); conditions: actives raise or lower the signal
# Outline: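 After 48 h forskolin (10 uM) prestimulation, H295R adrenal cells received test chemical in 0.1% DMSO for 48 h. Medium 17alpha-hydroxyprogesterone was MTBE-extracted and measured by HPLC-MS/MS; gain or loss relative to DMSO, no MTT-based MTC filtering.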
# [7] = CEETOX_H295R_CORTISOL_noMTC: CeeTox H295R High-throughput Steroidogenesis Assay for Cortisol, maximum tolerated concentration (MTC) filtered results only (AID 2283916; active means hit-call score of the fitted dose curve at least 0.9, where 1 is the maximum; inactive means score below 0.9); conditions: actives raise or lower the signal
# Outline: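 Cortisol secretion measured by LC-MS/MS after 48 h chemical treatment (final 0.1% DMSO) of forskolin-primed (10 uM, 48 h) H295R cells; gain or loss fitted relative to DMSO, without maximum-tolerated-concentration filtering.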
# [8] = CEETOX_H295R_CORTIC_noMTC: CeeTox H295R High-throughput Steroidogenesis Assay for Corticosterone (CORTIC), maximum tolerated concentration (MTC) filtered results only (AID 2283917; active means hit-call score of the fitted dose curve at least 0.9, where 1 is the maximum; inactive means score below 0.9); conditions: actives raise or lower the signal
# Outline: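 Human adrenal H295R cells were prestimulated 48 h with 10 uM forskolin, then exposed 48 h to chemical in 0.1% DMSO. Medium corticosterone was MTBE-extracted and quantified by HPLC-MS/MS; bidirectional fits versus DMSO, concentrations not MTC-filtered.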
# [9] = CEETOX_H295R_DOC_noMTC: CeeTox H295R High-throughput Steroidogenesis Assay for DOC, maximum tolerated concentration (MTC) filtered results only (AID 2283918; active means hit-call score of the fitted dose curve at least 0.9, where 1 is the maximum; inactive means score below 0.9); conditions: actives raise or lower the signal
# Outline: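 11-Deoxycorticosterone secreted by human adrenal H295R cells quantified by HPLC-MS/MS after 48 h chemical exposure (0.1% DMSO), following 48 h 10 uM forskolin prestimulation. Concentrations not filtered by MTT-derived MTC; bidirectional fitting.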
# [10] = CEETOX_H295R_PROG_noMTC: CeeTox H295R High-throughput Steroidogenesis Assay for Progesterone (PROG), maximum tolerated concentration (MTC) filtered results only (AID 2283920; active means hit-call score of the fitted dose curve at least 0.9, where 1 is the maximum; inactive means score below 0.9); conditions: actives raise or lower the signal
# Outline: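 Progesterone secreted into medium was measured by HPLC-MS/MS after MTBE extraction, following 48 h chemical exposure (0.1% DMSO) of forskolin-prestimulated (10 uM, 48 h) H295R adrenal cells. Gain or loss fitted against DMSO; no MTC filtering.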
compound,measurement,setting,value
C[C@H]1C[C@H]2[C@@H]3CCC4=CC(=O)C=C[C@]4(C)[C@@]3(F)[C@@H](O)C[C@]2(C)[C@@]1(O)C(=O)COP(=O)(O)O,outcome,PGR (gene 5241) [1],inactive
same,outcome,[2],inactive
same,outcome,[3],inactive
CC(=O)[C@H]1CC[C@H]2[C@@H]3CC=C4C[C@@H](O)CC[C@]4(C)[C@H]3CC[C@]12C,outcome,PGR (gene 5241) [1],inactive
same,outcome,[2],inactive
same,outcome,[3],inactive
C#C[C@]1(O)CC[C@H]2[C@@H]3CCC4=Cc5oncc5C[C@]4(C)[C@H]3CC[C@@]21C,AC50,PGR (gene 5241) [1],0.0919 µM (active)
same,outcome,[2],inactive
same,outcome,[3],inactive
C[C@]12CC[C@H]3[C@@H](CCC4=CC(=O)CC[C@@]43C)[C@@H]1CC[C@@H]2C(=O)CO,outcome,PGR (gene 5241) [1],inactive
same,outcome,[2],inactive
same,outcome,[3],inactive
COC(=O)C1=C(C)NC(C)=C(C(=O)OCCN(C)Cc2ccccc2)C1c1cccc([N+](=O)[O-])c1 (stereo not drawn),AC50,PGR (gene 5241) [1],25 µM (active)
same,AC50,[2],79.9 µM (active)
same,AC50,[3],72.7 µM (active)
O=c1cc(-c2ccccc2)oc2cc(O)cc(O)c12,outcome,PGR (gene 5241) [4],inactive
same,AC50,PGR (gene 5241) [1],8.76 µM (active)
same,outcome,[2],inactive
same,outcome,[3],inactive
same,AC50,PGR (gene 5241) [5],31 µM (active)
C[C@H]1C[C@@H]2[C@H]([C@@H](O)C[C@@]3(C)[C@H]2CC[C@]3(O)C(=O)CO)[C@@]2(C)C=CC(=O)C=C12,AC50,PGR (gene 5241) [4],58.7 µM (active)
same,outcome,PGR (gene 5241) [1],inactive
same,outcome,[2],inactive
same,outcome,[3],inactive
same,AC50,PGR (gene 5241) [5],0.334 µM (active)
CCCc1c(OCCCOc2ccc(OCC(=O)O)cc2)ccc(C(C)=O)c1O,outcome,PGR (gene 5241) [4],inactive
same,AC50,PGR (gene 5241) [1],31.5 µM (active)
same,outcome,[2],inactive
same,outcome,[3],inactive
same,outcome,PGR (gene 5241) [5],inactive
O=C(Oc1ccccc1)c1ccc(O)cc1,outcome,PGR (gene 5241) [1],inactive
same,outcome,[2],inactive
same,outcome,[3],inactive
Cc1ccc(C(C)C)cc1O,AC50,[6],33 µM (active)
same,outcome,[7],inactive
same,outcome,[8],inactive
same,outcome,[9],inactive
same,AC50,[10],41.4 µM (active)
CC1CC(OC(=O)c2ccccc2O)CC(C)(C)C1 (stereo not drawn),outcome,[6],inactive
same,outcome,[7],inactive
same,outcome,[8],inactive
same,outcome,[9],inactive
same,outcome,[10],inactive
